Values joined by “and” are separate entries in the source; they are usually repeats but may differ in a detail not shown here. Equal values may be shown once. Results filed as inconclusive are left out. Active and inactive are the calls of the source. How the source made its calls: active means hit-call score of the fitted dose curve at least 0.9, where 1 is the maximum; inconclusive means response in the unintended direction; inactive means score below 0.9.

Assay [1] concerns the target human Vascular Endothelial Growth Factor Receptor 2 (VEGFR2), KDR (gene 3791) (UniProt P35968). As to the kind of experiment: NVS_ENZ_hVEGFR2: NovaScreen (NVS) Enzymatic Assay for human Vascular Endothelial Growth Factor Receptor 2 (VEGFR2) (AID 2283230). Summed up: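 Cell-free recombinant VEGFR2 kinase, fluorescent substrate with electrophoretic mobility-shift separation; read 1 h after dosing. Screened at 25 uM in duplicate, hits to concentration-response up to 50 uM; loss-of-signal versus DMSO.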

Assay [2] concerns the target sheep Cyclooxygenase-1 (Cox1), PTGS1 (gene 443551) (UniProt P05979). As to the kind of experiment: NVS_ENZ_oCOX1: NovaScreen (NVS) Enzymatic Assay for sheep Cyclooxygenase-1 (Cox1) (AID 2283239).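 Further: actives reduce cyclooxygenase activity so potencies are for inhibitors.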 Put shortly: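 Ovine seminal vesicle extract; absorbance (colorimetric) enzyme read-out at 0.66 h post-dose. Primary: single conc 25 uM, duplicate. Follow-up: concentration series on actives. Activity = signal loss vs DMSO baseline.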

Assay [3] addresses Adenosine receptor A1 (Bos taurus) (UniProt P28190). As to the kind of experiment: NVS_GPCR_bAdoR_NonSelective: NovaScreen (NVS) G Protein-Coupled Receptor Assay for bovine Adenosine Receptor (AdoR), Non-selective Binding (AID 2283244). Put shortly: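 Bovine striatal membranes, radioligand displacement binding, 1 h after dosing, filter-based scintillation counting. Screened in duplicate at 25 uM, then concentration-response up to 50 uM; loss of specific binding relative to DMSO.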

In assay [4] the test system is bovine Histamine 1 Receptor (H1), gene 281231. As to the kind of experiment: NVS_GPCR_bH1: NovaScreen (NVS) G Protein-Coupled Receptor Assay for bovine Histamine 1 Receptor (H1) (AID 2283246). Put shortly: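 Radioligand displacement on bovine cerebellar membranes, 1 h after dosing, filter-based scintillation read-out; loss of signal vs DMSO. Duplicate single-concentration screen at 25 uM, then concentration-response up to 50 uM for hits.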

Assay [5] deals with sheep Cyclooxygenase-2 (Cox2), PTGS2 (gene 443460) (UniProt P79208). As to the kind of experiment: NVS_ENZ_oCOX2: NovaScreen (NVS) Enzymatic Assay for sheep Cyclooxygenase-2 (Cox2) (AID 2283231). Put shortly:
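Enzyme from ovine placenta, cell-free; colorimetric absorbance read 0.66 hour after dosing, loss of signal vs DMSO. Screened in duplicate at 25 uM, then concentration-response up to 50 uM.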

Assay [6] concerns the target human Adenosine A1 Receptor (AdoRA1), ADORA1 (gene 134) (UniProt P30542). As to the kind of experiment: NVS_GPCR_hAdoRA1: NovaScreen (NVS) G Protein-Coupled Receptor Assay for human Adenosine A1 Receptor (AdoRA1) (AID 2283254). Put shortly:
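Radioligand binding was run on human cortical membranes, cell-free, with filter-based scintillation counting 1 h after dosing. The primary screen was duplicate at 25 uM, followed by concentration series. Signal loss versus DMSO was fitted positive-direction.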

The target in assay [7] is human Adenosine A2a Receptor (AdoRA2a), ADORA2A (gene 135) (UniProt P29274). As to the kind of experiment: NVS_GPCR_hAdoRA2a: NovaScreen (NVS) G Protein-Coupled Receptor Assay for human Adenosine A2a Receptor (AdoRA2a) (AID 2283256). Put shortly:
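Radioligand displacement on HEK293-derived membrane protein, cell-free; filter-based scintillation counting 1.5 hours after dosing, loss of signal vs DMSO. Single-point duplicate screen at 25 uM, actives retested in concentration series.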

Assay [8] addresses rat Constitutive Nitric Oxide Synthase (CNOS), Nos1 (gene 24598) (UniProt P29476). As to the kind of experiment: NVS_ENZ_rCNOS: NovaScreen (NVS) Enzymatic Assay for rat Constitutive Nitric Oxide Synthase (CNOS) (AID 2283236). Summed up: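 Enzyme activity in rat brain membrane preparation, read 1 h after dosing by filter-based radiometric scintillation counting. Primary screen in duplicate at 25 uM; actives (e.g., ≥30% inhibition) then run in concentration-response up to 50 uM.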

The target of assay [9] is guinea pig Opioid, Kappa 1 Receptor (OpiateK), OPRK1 (gene 100135587) (UniProt P41144). As to the kind of experiment: NVS_GPCR_gOpiateK: NovaScreen (NVS) G Protein-Coupled Receptor Assay for guinea pig Opioid, Kappa 1 Receptor (OpiateK) (AID 2283252).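 Further: radioligand displacement from kappa opioid receptor in guinea pig cerebellar membranes; active means reduced radioligand binding relative to DMSO.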 Put shortly:
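Guinea pig cerebellar membranes were incubated with a radioligand for 2 h after compound addition; bound radioactivity was read by filter-based scintillation counting. Loss of specific binding relative to DMSO baseline defined activity; primary screen at 25 uM in duplicate.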

Assay [10] deals with bovine Angiotensin II Receptor Type 2 (AT2), gene 407157. As to the kind of experiment: NVS_GPCR_bAT2: NovaScreen (NVS) G Protein-Coupled Receptor Assay for bovine Angiotensin II Receptor Type 2 (AT2) (AID 2283240). Summed up: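 Radioligand displacement on bovine cerebellar membranes, 1 hour incubation, filter-based scintillation counting; loss of signal vs DMSO. Duplicate single-point screen at 25 uM, then concentration-response to 50 uM maximum.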

The target of assay [11] is bovine Dopamine Receptor (DR), Non-selective Binding, DRD1 (gene 281125) (UniProt Q95136). As to the kind of experiment: NVS_GPCR_bDR_NonSelective: NovaScreen (NVS) G Protein-Coupled Receptor Assay for bovine Dopamine Receptor (DR), Non-selective Binding (AID 2283241). Summed up:
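Bovine striatal membranes; radioligand displacement read by filtration and scintillation counting 1 h after dosing, loss of signal vs DMSO. Screened in duplicate at 25 uM, then concentration-response for hits.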

Assay [12] has as its target human Serotonin, 5-Hydroxytryptamine Receptor 2A (5HT2A), HTR2A (gene 3356) (UniProt P28223). As to the kind of experiment: NVS_GPCR_h5HT2A: NovaScreen (NVS) G Protein-Coupled Receptor Assay for human Serotonin, 5-Hydroxytryptamine Receptor 2A (5HT2A) (AID 2283249). Put shortly:
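Human cortex membranes, cell-free radioligand binding; filter-based scintillation read 1.5 h after dosing. Duplicate screen at 25 uM first; displacement of specific binding (loss of signal) versus DMSO.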

For assay [13], the system named is guinea pig Muscarinic, Peripheral (Mperiperal) Receptor, Non-selective Binding, gene 100379235. As to the kind of experiment: NVS_GPCR_gMPeripheral_NonSelective: NovaScreen (NVS) G Protein-Coupled Receptor Assay for guinea pig Muscarinic, Peripheral (Mperiperal) Receptor, Non-selective Binding (AID 2283250). Summed up:
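Guinea pig bladder membranes, radioligand binding read 1 h after dosing by filter scintillation counting; loss of signal vs DMSO. Primary duplicate screen at 25 uM, then concentration-response up to 50 uM.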

Assay [14] has as its target human Serotonin, 5-Hydroxytryptamine Receptor 7 (5HT7), HTR7 (gene 3363) (UniProt P34969). As to the kind of experiment: NVS_GPCR_h5HT7: NovaScreen (NVS) G Protein-Coupled Receptor Assay for human Serotonin, 5-Hydroxytryptamine Receptor 7 (5HT7) (AID 2283255).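 Further: hits reduce specific radioligand binding relative to DMSO.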 Summed up:
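Radioligand displacement on membranes from CHO cells expressing human 5HT7, 1 h incubation, filter-based scintillation counting. Primary screen used a single 25 uM concentration in duplicate; actives were followed up in concentration series.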

Assay [15] can be described thus: NVS_GPCR_bNPY_NonSelective: NovaScreen (NVS) G Protein-Coupled Receptor Assay for bovine Neuropeptide Y (NPY) Receptor, Non-selective Binding (AID 2283245). Put shortly:
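Bovine hippocampal membranes incubated 1 hour with radioligand and test chemical. Bound ligand measured by filter-based scintillation counting. Single-concentration screen at 25 uM in duplicate, then concentration-response up to 50 uM.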

Assay [16] addresses human Serotonin, 5-Hydroxytryptamine Receptor 5A (5HT5A), HTR5A (gene 3361) (UniProt P47898). As to the kind of experiment: NVS_GPCR_h5HT5A: NovaScreen (NVS) G Protein-Coupled Receptor Assay for human Serotonin, 5-Hydroxytryptamine Receptor 5A (5HT5A) (AID 2283251). Put shortly: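 Cell-free radioligand displacement binding on HEK293-derived membrane protein, 1 h incubation, filter-based scintillation counting. Primary screen in duplicate at 25 uM, actives followed in concentration series; loss of signal fitted versus DMSO.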

Assay [17] deals with human Serotonin, 5-Hydroxytryptamine Receptor 6 (5HT6), HTR6 (gene 3362) (UniProt P50406). As to the kind of experiment: NVS_GPCR_h5HT6: NovaScreen (NVS) G Protein-Coupled Receptor Assay for human Serotonin, 5-Hydroxytryptamine Receptor 6 (5HT6) (AID 2283253). Put shortly: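 Radioligand binding to 5HT6 in HEK293-derived membranes, cell-free, 1 h after dosing; bound ligand measured by filter-based scintillation counting. Primary screen in duplicate at 25 uM; actives retested in concentration series.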
Chain of human Serotonin, 5-Hydroxytryptamine Receptor 6 (5HT6), HTR6 (gene 3362) (P50406 whole entry, looked up): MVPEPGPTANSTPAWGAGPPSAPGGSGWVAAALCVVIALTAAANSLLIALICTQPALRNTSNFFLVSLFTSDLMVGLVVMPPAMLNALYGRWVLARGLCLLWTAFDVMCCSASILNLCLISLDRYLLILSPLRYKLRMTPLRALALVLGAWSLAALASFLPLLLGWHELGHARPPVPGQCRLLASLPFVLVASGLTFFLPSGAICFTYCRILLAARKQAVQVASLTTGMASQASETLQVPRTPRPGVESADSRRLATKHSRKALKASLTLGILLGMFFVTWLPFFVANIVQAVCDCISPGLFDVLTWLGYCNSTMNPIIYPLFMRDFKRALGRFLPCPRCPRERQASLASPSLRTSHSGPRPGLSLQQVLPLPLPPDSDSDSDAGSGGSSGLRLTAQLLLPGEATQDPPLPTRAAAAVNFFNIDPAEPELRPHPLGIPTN

Assay [18] concerns the target guinea pig Leukotriene D4 Receptor (LTD4), CYSLTR1 (gene 100135514) (UniProt Q2NNR5). As to the kind of experiment: NVS_GPCR_gLTD4: NovaScreen (NVS) G Protein-Coupled Receptor Assay for guinea pig Leukotriene D4 Receptor (LTD4) (AID 2283248). Summed up: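 Radioligand displacement on guinea pig lung membranes, 1 h incubation, filtration and scintillation counting; DMSO as negative control. Duplicate […] uM primary screen, then singleton concentration-response up to 50 uM.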

Chain of human Adenosine A1 Receptor (AdoRA1), ADORA1 (gene 134) (P30542 whole entry, looked up): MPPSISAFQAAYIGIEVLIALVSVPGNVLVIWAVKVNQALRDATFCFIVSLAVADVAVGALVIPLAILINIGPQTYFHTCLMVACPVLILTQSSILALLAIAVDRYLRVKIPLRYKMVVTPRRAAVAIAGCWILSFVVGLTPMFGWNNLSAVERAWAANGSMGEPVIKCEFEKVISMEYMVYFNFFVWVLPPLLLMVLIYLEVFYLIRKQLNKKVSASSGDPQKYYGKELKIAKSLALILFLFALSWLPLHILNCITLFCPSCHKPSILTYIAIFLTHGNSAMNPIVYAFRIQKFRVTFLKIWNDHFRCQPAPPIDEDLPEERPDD
Chain of human Vascular Endothelial Growth Factor Receptor 2 (VEGFR2), KDR (gene 3791) (P35968 whole entry, looked up): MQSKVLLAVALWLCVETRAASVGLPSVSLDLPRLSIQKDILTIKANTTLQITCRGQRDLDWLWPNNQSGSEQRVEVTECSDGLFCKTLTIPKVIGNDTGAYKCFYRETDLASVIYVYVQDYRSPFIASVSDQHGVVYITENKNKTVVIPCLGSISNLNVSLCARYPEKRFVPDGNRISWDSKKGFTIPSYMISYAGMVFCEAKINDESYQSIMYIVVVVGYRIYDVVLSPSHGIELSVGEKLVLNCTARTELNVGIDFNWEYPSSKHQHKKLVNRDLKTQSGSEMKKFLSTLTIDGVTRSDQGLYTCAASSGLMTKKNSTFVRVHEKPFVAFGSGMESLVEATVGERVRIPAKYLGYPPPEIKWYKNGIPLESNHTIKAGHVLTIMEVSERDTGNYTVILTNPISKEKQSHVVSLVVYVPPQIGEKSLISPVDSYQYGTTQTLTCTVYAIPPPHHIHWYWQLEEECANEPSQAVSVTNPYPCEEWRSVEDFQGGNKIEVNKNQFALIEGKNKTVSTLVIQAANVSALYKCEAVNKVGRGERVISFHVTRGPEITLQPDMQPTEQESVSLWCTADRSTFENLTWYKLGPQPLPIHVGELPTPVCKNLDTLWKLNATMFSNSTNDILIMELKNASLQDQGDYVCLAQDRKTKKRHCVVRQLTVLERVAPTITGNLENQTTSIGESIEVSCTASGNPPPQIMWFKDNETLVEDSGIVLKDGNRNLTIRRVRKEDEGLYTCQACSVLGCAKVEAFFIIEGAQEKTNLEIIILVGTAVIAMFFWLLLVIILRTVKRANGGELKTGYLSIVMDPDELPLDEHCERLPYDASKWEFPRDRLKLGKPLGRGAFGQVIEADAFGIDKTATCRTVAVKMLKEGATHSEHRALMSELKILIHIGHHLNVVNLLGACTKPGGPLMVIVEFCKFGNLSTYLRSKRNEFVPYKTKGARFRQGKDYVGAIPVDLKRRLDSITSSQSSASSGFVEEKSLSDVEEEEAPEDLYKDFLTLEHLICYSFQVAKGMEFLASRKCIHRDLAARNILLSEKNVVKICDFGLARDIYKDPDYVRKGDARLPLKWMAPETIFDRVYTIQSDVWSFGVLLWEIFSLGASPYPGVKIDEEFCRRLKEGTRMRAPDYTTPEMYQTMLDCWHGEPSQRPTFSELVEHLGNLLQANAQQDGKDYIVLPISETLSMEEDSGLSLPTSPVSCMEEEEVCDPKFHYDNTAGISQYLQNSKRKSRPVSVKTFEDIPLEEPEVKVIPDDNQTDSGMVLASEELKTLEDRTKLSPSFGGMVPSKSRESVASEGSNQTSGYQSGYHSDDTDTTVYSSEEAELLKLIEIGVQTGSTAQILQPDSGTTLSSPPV
Chain of sheep Cyclooxygenase-2 (Cox2), PTGS2 (gene 443460) (P79208 whole entry, looked up): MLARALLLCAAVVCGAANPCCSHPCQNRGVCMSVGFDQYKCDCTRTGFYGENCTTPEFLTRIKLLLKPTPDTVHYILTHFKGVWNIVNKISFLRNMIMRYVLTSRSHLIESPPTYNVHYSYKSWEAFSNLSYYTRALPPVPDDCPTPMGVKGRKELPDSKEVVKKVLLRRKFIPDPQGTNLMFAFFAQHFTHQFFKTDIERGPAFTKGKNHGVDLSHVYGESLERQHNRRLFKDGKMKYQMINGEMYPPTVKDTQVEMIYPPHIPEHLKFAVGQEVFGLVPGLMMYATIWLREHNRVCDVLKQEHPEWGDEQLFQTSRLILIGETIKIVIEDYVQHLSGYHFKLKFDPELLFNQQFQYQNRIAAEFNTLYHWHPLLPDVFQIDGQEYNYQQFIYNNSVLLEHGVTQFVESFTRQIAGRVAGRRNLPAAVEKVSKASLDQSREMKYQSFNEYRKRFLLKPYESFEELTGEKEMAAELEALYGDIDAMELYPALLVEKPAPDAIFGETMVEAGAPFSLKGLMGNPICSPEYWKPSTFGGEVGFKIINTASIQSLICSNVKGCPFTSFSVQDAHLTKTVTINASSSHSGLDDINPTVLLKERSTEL
Chain of Adenosine receptor A1 (Bos taurus) (P28190 whole entry, looked up): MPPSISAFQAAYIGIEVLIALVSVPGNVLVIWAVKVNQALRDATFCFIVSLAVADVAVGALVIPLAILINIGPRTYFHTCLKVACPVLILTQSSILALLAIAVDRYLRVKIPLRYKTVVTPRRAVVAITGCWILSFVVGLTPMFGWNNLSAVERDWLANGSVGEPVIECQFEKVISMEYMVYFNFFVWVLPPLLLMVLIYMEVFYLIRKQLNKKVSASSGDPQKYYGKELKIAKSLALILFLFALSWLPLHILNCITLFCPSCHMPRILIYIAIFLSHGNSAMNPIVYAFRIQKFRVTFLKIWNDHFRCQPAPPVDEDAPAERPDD
Chain of guinea pig Opioid, Kappa 1 Receptor (OpiateK), OPRK1 (gene 100135587) (P41144 whole entry, looked up): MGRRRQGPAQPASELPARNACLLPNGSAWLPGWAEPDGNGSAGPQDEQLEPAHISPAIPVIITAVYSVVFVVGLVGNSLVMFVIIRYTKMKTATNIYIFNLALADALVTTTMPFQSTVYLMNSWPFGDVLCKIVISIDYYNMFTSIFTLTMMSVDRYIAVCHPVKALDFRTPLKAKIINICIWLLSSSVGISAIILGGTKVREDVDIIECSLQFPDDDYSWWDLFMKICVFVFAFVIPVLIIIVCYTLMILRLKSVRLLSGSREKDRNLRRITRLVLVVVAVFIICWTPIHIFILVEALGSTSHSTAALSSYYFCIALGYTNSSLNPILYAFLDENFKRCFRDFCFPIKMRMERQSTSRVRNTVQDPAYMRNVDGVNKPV
Chain of sheep Cyclooxygenase-1 (Cox1), PTGS1 (gene 443551) (P05979 whole entry, looked up): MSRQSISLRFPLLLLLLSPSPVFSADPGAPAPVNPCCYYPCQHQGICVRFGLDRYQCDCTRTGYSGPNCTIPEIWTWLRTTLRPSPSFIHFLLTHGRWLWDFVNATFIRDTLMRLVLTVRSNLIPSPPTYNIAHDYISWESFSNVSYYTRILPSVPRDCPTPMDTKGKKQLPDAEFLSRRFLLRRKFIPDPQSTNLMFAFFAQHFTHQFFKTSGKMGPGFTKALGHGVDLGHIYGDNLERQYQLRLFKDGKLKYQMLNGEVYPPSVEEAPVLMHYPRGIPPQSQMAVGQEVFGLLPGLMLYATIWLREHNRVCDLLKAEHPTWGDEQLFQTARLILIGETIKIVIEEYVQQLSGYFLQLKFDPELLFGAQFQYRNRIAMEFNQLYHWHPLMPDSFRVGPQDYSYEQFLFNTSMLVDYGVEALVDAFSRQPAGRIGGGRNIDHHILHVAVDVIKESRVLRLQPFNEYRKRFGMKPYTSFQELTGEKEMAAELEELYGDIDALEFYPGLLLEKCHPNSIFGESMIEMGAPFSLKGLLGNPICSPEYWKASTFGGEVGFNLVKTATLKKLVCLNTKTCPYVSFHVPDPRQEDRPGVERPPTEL
Chain of human Serotonin, 5-Hydroxytryptamine Receptor 2A (5HT2A), HTR2A (gene 3356) (P28223 whole entry, looked up): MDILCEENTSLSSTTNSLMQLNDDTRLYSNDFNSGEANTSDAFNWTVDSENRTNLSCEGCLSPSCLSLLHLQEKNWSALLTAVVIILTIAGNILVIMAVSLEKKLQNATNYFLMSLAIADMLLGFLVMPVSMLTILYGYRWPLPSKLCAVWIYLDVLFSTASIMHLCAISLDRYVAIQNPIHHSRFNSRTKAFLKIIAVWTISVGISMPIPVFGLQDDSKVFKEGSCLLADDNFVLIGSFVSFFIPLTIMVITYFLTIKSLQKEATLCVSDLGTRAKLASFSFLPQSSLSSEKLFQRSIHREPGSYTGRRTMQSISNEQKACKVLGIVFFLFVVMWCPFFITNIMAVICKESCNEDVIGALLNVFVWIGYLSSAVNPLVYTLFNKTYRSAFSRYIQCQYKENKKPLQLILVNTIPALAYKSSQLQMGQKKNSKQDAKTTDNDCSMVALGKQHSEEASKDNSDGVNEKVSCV
Chain of human Serotonin, 5-Hydroxytryptamine Receptor 7 (5HT7), HTR7 (gene 3363) (P34969 whole entry, looked up): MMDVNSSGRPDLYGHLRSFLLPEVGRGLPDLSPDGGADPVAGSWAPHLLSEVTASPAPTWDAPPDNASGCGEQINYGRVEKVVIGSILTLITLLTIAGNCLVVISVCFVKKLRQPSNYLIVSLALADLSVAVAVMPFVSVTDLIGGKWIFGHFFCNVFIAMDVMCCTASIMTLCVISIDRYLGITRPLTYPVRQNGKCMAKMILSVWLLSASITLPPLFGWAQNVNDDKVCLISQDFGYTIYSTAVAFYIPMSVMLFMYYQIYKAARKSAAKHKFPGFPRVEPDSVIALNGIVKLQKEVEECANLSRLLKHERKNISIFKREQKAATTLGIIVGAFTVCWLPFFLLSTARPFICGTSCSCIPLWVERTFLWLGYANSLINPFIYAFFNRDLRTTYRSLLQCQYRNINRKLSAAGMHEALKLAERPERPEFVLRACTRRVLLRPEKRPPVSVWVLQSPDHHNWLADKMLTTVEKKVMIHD

As for `CC(C)(C)c1cc(/C=C2\SC(N)=NC2=O)cc(C(C)(C)C)c1O`, the call in assay [1], in assay [2], in assay [3] and in [4] was inactive.
Take `CC1=CC(=O)/C(=C(/C)O)C(=O)O1`: in assay [5], the call was inactive.
By AC50 is commonly meant the midpoint of the concentration-response curve, whichever way the signal moves. For the compound `O=c1c(-c2ccc(O)cc2)coc2cc(O)cc(O)c12`, the result in assay [2] and in assay [6] was inactive. Also, the values for the AC50 in assay [3] and in [7] were 18.9 µM (active) and 6.03 µM (active), respectively.
`O=C(Nc1ccc(Cl)cc1)Nc1ccc(Cl)c(Cl)c1`: the result in assay [1] was inactive.
For `CO[C@H]1/C=C/O[C@@]2(C)Oc3c(C)c(O)c4c(O)c(c(/C=N/N5CCN(C)CC5)c(O)c4c3C2=O)NC(=O)/C(C)=C\C=C\[C@H](C)[C@H](O)[C@@H](C)[C@@H](O)[C@@H](C)[C@H](OC(C)=O)[C@@H]1C`, the AC50 in assay [5] is 7.74 µM (active); in [2], 3.36 µM (active).
In the case of `CCCCOC(=O)c1ccc(O)cc1`, the outcome in assay [1], in [8] and in assay [9] was inactive. For the same compound, the AC50 was 7.62 µM (active) in assay [5] and 11.7 µM (active) in [6].
With `COc1cc(C(=O)NC2CCN(C)CC2)ccc1Nc1ncc2c(n1)N(C1CCCC1)CC(F)(F)C(=O)N2C`, the compound was called inactive in assay [1]. The AC50 in [5] was 15.2 µM (active); in assay [10], 14 µM (active); in assay [11], 11.2 µM (active); in [12], 23.2 µM (active); in [13], 9.85 µM (active); in assay [9], 23.2 µM (active). Moreover, the AC50 in assay [6] was 4.71 µM (active); in assay [14], 3.25 µM (active); in [7] it was 13.8 µM (active).
With `CCN(CC)C(=O)c1cc(S(=O)(=O)Cc2ccccc2)c(N2CCC(c3ccccc3)CC2)cc1N(CC)CCN(C)C`, the compound was called inactive in assay [8], in [3] and in assay [15]. Moreover, the AC50 in [11] is 6.88 µM (active); in assay [12] it was 8.55 µM (active); in assay [13], 12 µM (active); in assay [16], 4.84 µM (active); in [9] it was 23.4 µM (active); in assay [17] it was 971 nM (active). For the same compound, the AC50 in [6] was 6.22 µM (active); in [14] it was 8.87 µM (active).
Turning to `CC/C(=C(/CC)c1ccc(O)cc1)c1ccc(O)cc1`, the compound was classed as inactive in [2] and in assay [16]. Besides, the AC50 in [18] was 5.08 µM (active); in assay [9], 15.1 µM (active); in assay [17] it was 25 µM (active) and 19.5 µM (active); in assay [6], 4.81 µM (active).
For `CCCCCCCCCCCO`, the compound was classed as inactive in assay [1] and in assay [15].

For the origin of these results see PubChem BioAssay (EPA / NIEHS).
